Hits are enriched below; roughly 3% of the tested compounds scored in any of these assays.
Mcl1-Bid inh = disrupts binding of human Mcl-1 to Bid peptide; Q07820; AID 1021; inhibition, % at 21.7 µM; TR-FRET Mcl-1/Bid-Dy647 peptide binding, 1536-well; 0.97% of 220,000 active;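 active = compounds that cut the binding signal by more than half at the single screening dose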;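 also: His-tagged Mcl-1 with europium anti-His antibody binding Bid BH3 peptide; 0% = Mcl-1 plus peptide wells and 100% = peptide-only wells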
14-3-3 Bad PPI = disrupts binding of bovine 14-3-3 zeta to phospho-Bad peptide; TR-FRET 14-3-3zeta/Dy647-pBad peptide displacement, 1 h; inhibition, % at 21.7 µM; 0.71% of 220,000 active;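 active = inhibition above about 70%, limit read from the data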;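 also: 0% = full 14-3-3 plus peptide FRET controls and 100% = background without 14-3-3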
Target sequence (P63103 whole entry, looked up): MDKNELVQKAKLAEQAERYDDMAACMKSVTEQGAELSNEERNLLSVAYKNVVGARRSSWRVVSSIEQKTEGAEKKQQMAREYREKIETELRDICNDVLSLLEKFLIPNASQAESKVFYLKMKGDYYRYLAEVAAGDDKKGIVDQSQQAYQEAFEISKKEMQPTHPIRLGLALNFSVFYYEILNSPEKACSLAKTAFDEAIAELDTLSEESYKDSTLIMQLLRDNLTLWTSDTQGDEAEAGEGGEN
Mcl1-Noxa inh = disrupts binding of human Mcl-1 to Noxa peptide. Q07820. TR-FRET Mcl-1/Noxa peptide binding, 2 h. inhibition, % at 21.7 µM. 1.5% of 220,000 active;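 active = compounds that cut the protein-peptide binding signal by more than 50% relative to plate controls in a single-dose test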;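 also: His-tagged Mcl-1 with rhodamine Noxa BH3 peptide and terbium anti-His antibody; 0% = Mcl-1 plus Noxa peptide wells and 100% = peptide-only wells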
Mcl-1 Bim block = disrupts Bim peptide binding to human Mcl-1 | inhibition, % at 10 µM | Bead-based flow cytometry, Bim peptide-Mcl-1 binding | 0.1% of 190,000 active | Q07820; in the data active = inhibition above about 40%;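 also: 0% = no compound tracer wells and 100% = peptide blocker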
Arbovirus inh = arbovirus infection inhibition. arbovirus infection cell-based antiviral screen. inhibition, % at 10 µM. 0.37% of 200,000 active. AID 1251; in the data active = inhibition above about 30%
An asterisk follows results filed as active; . = no result shown.

SMILES	Mcl1-Bid inh	14-3-3 Bad PPI	Mcl1-Noxa inh	Mcl-1 Bim block	Arbovirus inh
Cc1ccc(C(=O)c2coc3cc([N+](=O)[O-])c(O)c([N+](=O)[O-])c23)cc1	13	18	46	-1	37*
COc1ccccc1N1CCN(C2CCN(C(=O)c3cc(OC)c(OC)c(OC)c3)CC2)CC1	35	79*	20	4	4
O=C(CSc1ccccn1)Nc1ccc2c(c1)C(=O)c1ccccc1C2=O	77*	45	72*	0	-25
O=C(Nc1ccc(Cl)c([N+](=O)[O-])c1)c1cnccn1	-70	-6	64*	-3	6
CC(C)(C)C(=O)Cn1nc(Cl)nc1Cl	-9	-11	7	0	11
Brc1ccccc1/C=N/Nc1ccc2ccccc2n1	-32	-1	7	-6	39*
COCCn1c(SCc2nc3sc(C(=O)OC)c(C)c3c(=O)[nH]2)nc2ccccc21	39	30	23	0	16
O=C(O)c1cc(N2N=C(C(F)(F)F)/C(=C/C=C/c3ccco3)C2=O)ccc1Cl	86*	27	106*	-4	16
C=CCn1c(SCCOc2ccc(OC)cc2)nnc1C(C)NC(=O)c1ccc(OC)cc1 (centres undefined)	-44	-4	8	-2	-6
O=C(N/N=C/c1ccccn1)c1ccco1	-71	-2	-21	0	0
CCOC(=O)C1=C(C)NC(=O)C(C(N)=O)C12CCCCC2 (centres undefined)	-9	3	57*	-1	4
COc1ccccc1C1CCN(c2cc(O)ccc2[N+](=O)[O-])CC1	0	2	-18	.	.
CCNc1c(NCC)c(=O)c1=O	-16	-2	-6	.	.
COCCN1Cc2cccc(C(=O)Nc3ccc(C)cc3)c2C1=O	-46	1	16	-2	2
CCOC(=O)NCc1ccc(S(=O)(=O)Nc2ccccc2C)cc1	-14	-3	2	1	0
O=C(COC(=O)c1cc2ccccc2oc1=O)Nc1cccc(S(=O)(=O)N2CCCCCC2)c1	-23	10	0	-1	4
CCOC(=O)Cc1csc(NC(=O)C(CC(C)C)NC(=O)C2CCCCC2)n1 (centres undefined)	-10	2	13	0	-1
CC1=NN(C(N)=S)C(=O)C1N=Nc1ccc(O)cc1 (centres undefined)	-39	-10	78*	3	-24
CC(OC(=O)c1cc(-c2cccnc2)nc2ccccc12)C(=O)Nc1ccc2ccccc2c1 (centres undefined)	-18	-10	23	-1	-10
COC(=O)C1=C(C)C(c2ccc(OC)cc2OC)NC(=O)N1 (centres undefined)	65*	-4	4	3	6
Fc1ccc(Nc2nc(-c3ccncc3)cs2)cc1	-10	-7	51*	-2	18
Cc1nn(CC(O)Cn2c3c(c4ccccc42)CCN(C)C3=O)c(C)c1Br (centres undefined)	-27	8	22	0	36*
CCOc1cc(CNCCCN2CCOCC2)cc(Br)c1OCC(=O)Nc1cccc(C(F)(F)F)c1	21	79*	18	-1	-5
CCCC(=O)OCCNc1cc(Sc2nc3ccccc3[nH]2)c2nonc2c1[N+](=O)[O-]	-62	-12	52*	-1	-43
O=C(CN1CCN(c2ccccn2)CC1)Nc1cccc(S(=O)(=O)N2CCCC2)c1	-22	-2	18	1	8
SMILES	Mcl1-Bid inh	14-3-3 Bad PPI	Mcl1-Noxa inh	Mcl-1 Bim block	Arbovirus inh
COc1ccc(/C=C2/C(=O)N(CC3CCCO3)C(=S)N2C)c(OC)c1 (centres undefined)	-13	7	2	-5	52*
CCN1CCCc2cc(CN(CCN3CCOCC3)C(=S)Nc3ccc(OC)c(OC)c3)ccc21	-66	3	25	-1	5
Cc1cccc(N2CCN(S(=O)(=O)c3ccc4c(c3)n(C)c(=O)c(=O)n4C)CC2C)c1 (centres undefined)	56*	1	41	-4	-3
CCC(c1nnnn1Cc1cccs1)N1CCN(C2CCCC2)CC1 (centres undefined)	54*	64	31	0	-7
CCCc1ccc(OCc2nc(-c3ccc(NC(=O)c4ccco4)cc3)no2)cc1	60*	22	7	-6	-18
Nc1nc(SCC(=O)Nc2ccccc2)nc2nc3c(cc12)CCCC3	-3	20	21	1	-6
CCCCC1=CC2=CC(=O)C(C)(OC(=O)c3cnc4ccccc4n3)C(=O)C2=CO1 (centres undefined)	-17	0	62*	.	.
O=C(NC(=O)c1ccc(C(F)(F)F)cc1)Nc1ccc(-c2cnco2)cc1	6	16	-27	.	.
Cc1[nH]c2ccccc2c1C(c1ccncc1)N1CCC(C)CC1 (centres undefined)	-12	-9	0	-2	-2
CC(=O)Nc1cccc(OCC(=O)Nc2sccc2C(N)=O)c1	0	1	52*	.	.

Screening data from PubChem BioAssay.
